Values joined by “and” are separate entries in the source; they are usually repeats but may differ in a detail not shown here. Equal entries are not always repeated. Hit rate of the full screen: of about 5,500 compounds, about 2,000 (36%) were called active. Roughly 18% stayed inconclusive and do not appear here. Rule as the data show it: active = normalized growth mostly below about 0.91 (no sharp cut-off); inconclusive = no clear call, values can overlap the other calls; inactive = mostly above about 0.92. The list shows a part of the results.
Test: chemical genetic growth profiling, strain panel (AID 1159580);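 also: tested at 20 µM; growth read once vehicle control cultures reached saturation at 30 °C; 1 = growth at the plate median or of vehicle wells; lower values mean less growth of the strain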
Details: S. cerevisiae deletion strains, growth OD

Measured: normalized growth

COC(=O)[C@@H]1OC(=O)C2OC23[C@@]1(C)CCC1[C@]2(C)C(C[C@@H](O)[C@]13C)C(C)(C)[C@H](OC(C)=O)C[C@@H]2OC(C)=O (stereo not given in full)
inactive: locus YAL021C, strain ccr4, stronger effect = lower value 1 | locus YAL026C, strain drs2, stronger effect = lower value 1.01 | locus YAL030W, strain snc1, stronger effect = lower value 1 | locus YBL061C, strain skt5, stronger effect = lower value 1 | locus YBR009C, strain hhf1, stronger effect = lower value 1.03 | locus YBR021W, strain FUR4, stronger effect = lower value 0.993 | locus YBR023C, strain chs3, stronger effect = lower value 0.997 | locus YBR171W, strain sec66, stronger effect = lower value 0.995 | locus YBR229C, strain ROT2, stronger effect = lower value 1.01 | locus YBR231C, strain swc5, stronger effect = lower value 1.01 | locus YBR279W, strain paf1, stronger effect = lower value 1 | locus YCL011C, strain gbp2, stronger effect = lower value 1.01 | locus YCL016C, strain dcc1, stronger effect = lower value 1 | locus YCL029C, strain bik1, stronger effect = lower value 1.01 | locus YCL069W, strain vba3, stronger effect = lower value 0.996 | locus YCR088W, strain abp1, stronger effect = lower value 0.991 | locus YDL005C, strain med2, stronger effect = lower value 0.987 | locus YDL035C, strain GPR1, stronger effect = lower value 1.05 | locus YDL040C, strain nat1, stronger effect = lower value 1 | locus YDL074C, strain BRE1, stronger effect = lower value 1.06 | locus YDL101C, strain DUN1, stronger effect = lower value 1.02 | locus YDL134C, strain PPH21, stronger effect = lower value 1.02 | locus YDL185W, strain tfp1, stronger effect = lower value 1.01 | locus YDL192W, strain arf1, stronger effect = lower value 1.01 | locus YDR001C, strain nth1, stronger effect = lower value 0.997 | locus YDR069C, strain doa4, stronger effect = lower value 1.01 | locus YDR101C, strain arx1, stronger effect = lower value 1.03 | locus YDR137W, strain rgp1, stronger effect = lower value 1.03 | locus YDR150W, strain NUM1, stronger effect = lower value 1.01 | locus YDR159W, strain sac3, stronger effect = lower value 0.985 | locus YDR162C, strain NBP2, stronger effect = lower value 1.03 | locus YDR195W, strain ref2 0.988 | locus YDR297W, strain sur2, stronger effect = lower value 0.989 | locus YDR318W, strain mcm21, stronger effect = lower value 0.995 | locus YDR334W, strain swr1, stronger effect = lower value 1 | locus YDR335W, strain msn5, stronger effect = lower value 1 | locus YDR388W, stronger effect = lower value 1.01 | locus YDR392W, strain spt3, stronger effect = lower value 1.01 | locus YDR502C, strain sam2, stronger effect = lower value 1 | locus YEL003W, strain gim4, stronger effect = lower value 1 | locus YEL037C, strain rad23, stronger effect = lower value 1 | locus YEL061C, strain CIN8 (second series), stronger effect = lower value 0.986 | locus YEL061C, strain CIN8, stronger effect = lower value 1.01 | locus YER015W, strain faa2, stronger effect = lower value 0.994 | locus YER016W, strain bim1, stronger effect = lower value 1 | locus YER110C, stronger effect = lower value 0.995 | locus YER111C, strain swi4, stronger effect = lower value 1 | locus YER155C, strain BEM2 (second series), stronger effect = lower value 1.01 | locus YER155C, strain BEM2, stronger effect = lower value 0.989 | locus YER167W, strain BCK2, stronger effect = lower value 1.02 | locus YFR010W, strain ubp6, stronger effect = lower value 1.02 | locus YGL078C, strain dbp3, stronger effect = lower value 1.01 | locus YGL086W, strain mad1, stronger effect = lower value 0.996 | locus YGL167C, strain pmr1, stronger effect = lower value 1 | locus YGL173C, strain kem1, stronger effect = lower value 1 | locus YGL227W, strain vid30, stronger effect = lower value 1.01 | locus YGL240W, strain doc1, stronger effect = lower value 1 | locus YGL248W, strain PDE1, stronger effect = lower value 1.01 | locus YGL253W, strain hxk2, stronger effect = lower value 1.01 | locus YGR135W, strain pre9, stronger effect = lower value 0.971 | locus YGR252W, strain gcn5, stronger effect = lower value 0.966 | locus YHR013C, strain ard1, stronger effect = lower value 0.989 | locus YHR027C, strain rpn1, stronger effect = lower value 1 | locus YHR030C, strain SLT2, stronger effect = lower value 0.998 | locus YHR079C, strain IRE1 (second series), stronger effect = lower value 1 | locus YHR079C, strain IRE1, stronger effect = lower value 1.01 | locus YHR094C, strain hxt1, stronger effect = lower value 1.01 | locus YHR129C, strain ARP1, stronger effect = lower value 0.999 | locus YHR142W, strain chs7, stronger effect = lower value 1 | locus YHR200W, strain rpn10, stronger effect = lower value 1.01 | locus YIL066C, strain RNR3, stronger effect = lower value 1.03 | locus YIL073C, strain SPO22, stronger effect = lower value 1.03 | locus YIL125W, strain kgd1, stronger effect = lower value 0.997 | locus YIR030C, strain dcg1, stronger effect = lower value 0.992 | locus YJL092W, strain hpr5, stronger effect = lower value 0.997 | locus YJL095W, strain BCK1 (second series), stronger effect = lower value 0.989 | locus YJL095W, strain BCK1, stronger effect = lower value 1 and 0.991 | locus YJL115W, strain asf1, stronger effect = lower value 0.995 | locus YJL129C, strain trk1, stronger effect = lower value 0.995 | locus YJL134W, strain LCB3, stronger effect = lower value 1.01 | locus YJL154C, strain vps35, stronger effect = lower value 1.01 | locus YJL164C, strain tpk1, stronger effect = lower value 1.02 | locus YJL166W, strain qcr8, stronger effect = lower value 1.01 | locus YJL168C, strain set2, stronger effect = lower value 0.998 | locus YJL187C, strain SWE1 (second series), stronger effect = lower value 1 | locus YJL187C, strain SWE1, stronger effect = lower value 1.01 | locus YJR066W, strain TOR1, stronger effect = lower value 0.913 | locus YKL009W, strain mrt4, stronger effect = lower value 0.998 | locus YKL068W, stronger effect = lower value 1 | locus YKL085W, strain MDH1 (second series), stronger effect = lower value 0.999 | locus YKL085W, strain MDH1, stronger effect = lower value 0.999 | locus YKL160W, strain elf1, stronger effect = lower value 1 | locus YKL190W, strain CNB1, stronger effect = lower value 1.01 | locus YKR001C, strain vps1, stronger effect = lower value 1.01 | locus YKR026C, strain gcn3, stronger effect = lower value 0.993 | locus YKR091W, strain srl3, stronger effect = lower value 0.999 | locus YLL001W, strain dnm1, stronger effect = lower value 1.01 | locus YLL026W, stronger effect = lower value 0.998 | locus YLL041C, strain sdh2, stronger effect = lower value 0.995 | locus YLR027C, strain aat2, stronger effect = lower value 1.01 | locus YLR039C, strain RIC1, stronger effect = lower value 1.12 | locus YLR058C, strain SHM2, stronger effect = lower value 1.02 | locus YLR102C, strain apc9, stronger effect = lower value 1 | locus YLR113W, strain HOG1, stronger effect = lower value 1.08 | locus YLR221C, strain rsa3, stronger effect = lower value 0.999 | locus YLR258W, strain gsy2, stronger effect = lower value 1.01 | locus YLR262C, strain YPT6 (second series), stronger effect = lower value 0.997 | locus YLR268W, strain sec22, stronger effect = lower value 1.02 | locus YLR320W, strain mms22, stronger effect = lower value 1 | locus YLR330W, strain CHS5, stronger effect = lower value 1.01 | locus YLR342W, strain FKS1, stronger effect = lower value 1 | locus YLR357W, strain rsc2, stronger effect = lower value 0.969 | locus YLR370C, strain arc18, stronger effect = lower value 1.01 | locus YLR371W, strain rom2, stronger effect = lower value 0.988 | locus YLR384C, strain iki3, stronger effect = lower value 0.988 | locus YLR418C, strain cdc73, stronger effect = lower value 0.972 | locus YML016C, strain PPZ1, stronger effect = lower value 1.01 | locus YML032C, strain rad52, stronger effect = lower value 1.01 | locus YML120C, strain ndi1, stronger effect = lower value 0.994 | locus YML124C, strain tub3, stronger effect = lower value 0.987 | locus YMR058W, strain fet3, stronger effect = lower value 1.01 | locus YMR078C, strain ctf18, stronger effect = lower value 1 | locus YMR125W, strain sto1, stronger effect = lower value 0.987 | locus YMR129W, stronger effect = lower value 0.996 | locus YMR205C, strain PFK2, stronger effect = lower value 1.01 | locus YMR223W, strain ubp8, stronger effect = lower value 0.985 | locus YMR231W, strain pep5, stronger effect = lower value 0.994 | locus YMR307W, strain GAS1, stronger effect = lower value 0.996 | locus YNL067W, strain RPL9B, stronger effect = lower value 1.01 | locus YNL071W, strain lat1, stronger effect = lower value 0.997 | locus YNL183C, strain NPR1, stronger effect = lower value 0.95 | locus YNL209W, strain ssb2, stronger effect = lower value 1.01 | locus YNL233W, strain BNI4, stronger effect = lower value 1.01 | locus YNL248C, strain rpa49, stronger effect = lower value 0.997 | locus YNL250W, strain rad50, stronger effect = lower value 1 | locus YNL271C, strain bni1, stronger effect = lower value 1.01 | locus YNL298W, strain CLA4, stronger effect = lower value 1.01 | locus YNL307C, strain MCK1, stronger effect = lower value 1.01 | locus YNL322C, strain KRE1 (second series), stronger effect = lower value 0.998 | locus YNL322C, strain KRE1, stronger effect = lower value 1.02 | locus YNR049C, strain mso1, stronger effect = lower value 0.988 | locus YNR052C, strain pop2, stronger effect = lower value 0.996 | locus YOL012C, strain htz1 0.946 | locus YOL147C, strain pex11, stronger effect = lower value 0.998 | locus YOR001W, strain rrp6, stronger effect = lower value 1.03 | locus YOR061W, strain CKA2, stronger effect = lower value 1.02 | locus YOR069W, strain VPS5, stronger effect = lower value 1.01 | locus YOR070C, strain gyp1, stronger effect = lower value 1 | locus YOR080W, strain dia2, stronger effect = lower value 1.01 | locus YOR083W, strain WHI5, stronger effect = lower value 1 | locus YOR106W, strain vam3, stronger effect = lower value 1.02 | locus YOR136W, strain idh2, stronger effect = lower value 0.989 | locus YOR144C, strain elg1, stronger effect = lower value 1.01 | locus YOR184W, strain ser1, stronger effect = lower value 1.01 | locus YOR231W, strain MKK1, stronger effect = lower value 1.01 | locus YOR265W, strain rbl2, stronger effect = lower value 0.983 | locus YOR270C, strain vph1, stronger effect = lower value 1.02 | locus YOR290C, strain snf2, stronger effect = lower value 1 | locus YOR316C, strain cot1, stronger effect = lower value 1 | locus YPL051W, strain arl3, stronger effect = lower value 1.01 | locus YPL055C, strain LGE1, stronger effect = lower value 1.03 | locus YPL078C, strain atp4, stronger effect = lower value 1.01 | locus YPL106C, strain sse1, stronger effect = lower value 0.999 | locus YPL240C, strain hsp82, stronger effect = lower value 1 | locus YPL256C, strain CLN2, stronger effect = lower value 1.01 | locus YPR119W, strain clb2, stronger effect = lower value 1 | locus YPR141C, strain kar3, stronger effect = lower value 1 | locus YPR163C, strain tif3, stronger effect = lower value 1.01 | locus YPR167C, strain met16, stronger effect = lower value 1 | strain wtn01, stronger effect = lower value 1

— PubChem BioAssay AID1159580 (chemical genetic matrix, 2015)
